Source: PubChem
This is a sample that favours compounds with a hit; in the whole collection about 19% have one here.
DT40 TDP1 no CPT – qHTS for Inhibitors of human tyrosyl-DNA phosphodiesterase 1 (TDP1): qHTS in cells in absence of CPT; Potency, µM (titrated, usually from 46.2 µM), without a hit: top-dose activity change, negative = growth inhibition, actives largely listed as inhibitors; DT40 Tdp1-/- hTDP1 cells, no CPT, ATP luminescence, 48 h; AID 686978, 2013; 420,000 compounds, 15% hits; further: nearly all actives have a fitted effect of over 55% in size
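Seeded 400 DT40-hTDP1 cells/well (vehicle DMSO, no 20 nM CPT); pinned compounds; ≥48 hr at 37 °C; CellTiter-Glo luminescence as viability measure.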
DT40 TDP1 CPT – qHTS for Inhibitors of human tyrosyl-DNA phosphodiesterase 1 (TDP1): qHTS in cells in presence of CPT | 420,000 compounds, 12% hits | chicken DT40 Tdp1-/-;hTDP1 cells + 20 nM CPT, ATP luminescence, 48 h | AID 686979, 2013 | Potency, µM (top dose mostly 46.2 µM), inactives show top-dose activity change, negative = growth inhibition, most hits filed as inhibitors; further: nearly all actives have a fitted effect of over 55% in size
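Cell growth measured by CellTiter-Glo luminescence after a minimum 48 h, 37 C compound exposure with 20 nM CPT in Tdp1-knockout DT40 cells stably expressing hTDP1, seeded 400/well; qHTS titration format.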
KB-3-1 tox – qHTS assay for MDR1-selective chemotherapeutics: Primary screen using the parental adenocarcinoma cell KB-3-1; KB-3-1 viability, CellTiter-Glo ATP luminescence, 72 h; Potency, µM (highest dose often 46.1 µM), hits mostly cytotoxic; 400,000 compounds, 1.4% hits; AID 1347075, 2019; further: nearly all actives have a fitted effect of over 60% in size
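Cells are dispensed, compounds pinned in, plates held at 37 °C for 72 h, then CellTiter-Glo is added and luminescence read after 10 minutes. Cell line: parental KB-3-1 in phenol-red-free DMEM, 10% FBS.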
HT1080-NT tox – qHTS for induction of synthetic lethality in tumor cells producing 2HG: qHTS for the HT-1080-NT fibrosarcoma cell line. HT-1080-NT fibrosarcoma viability, CellTiter-Glo ATP luminescence, 48 h. Potency, µM (top dose mostly 46.1 µM), for the others: at the top dose activity, negative = less viability, usual class: cytotoxic. 360,000 compounds, 1.6% hits;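 further: NT is the 2HG producing partner of a matched IDH1 knockdown line; 0% = DMSO-treated cells and -100% = media-only wells without cells; nearly all actives have a fitted effect of over 55% in size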
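Viability by CellTiter-Glo luminescence after 48 h compound exposure at 37C of HT-1080-NT cells (750/well, RPMI, 5% FBS). % activity scaled between DMSO wells and medium-only wells, then curve-fitted and categorized by curve class.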
KB-V1 cytotox – qHTS assay for MDR1-selective chemotherapeutics: Primary screen using the drug-selected MDR subline cells KB-V1; 400,000 compounds, 3.4% hits; Potency, µM (doses to about 46.1 µM), hits mostly cytotoxic; KB-V1 MDR cells viability, CellTiter-Glo, 72 h; AID 1347076, 2019; further: nearly all actives have a fitted effect of over 60% in size
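In this primary screen, KB-V1 cells overexpressing P-gp are incubated with library compounds (lowest to highest concentration) for 72 h at 37 degrees C before a luminescent ATP viability read.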
HT1080 IDH1KD tx – qHTS for induction of synthetic lethality in tumor cells producing 2HG: qHTS for the HT-1080-IDH1KD cell line. HT-1080 IDH1 knockdown viability, ATP luminescence, 48 h. Potency, µM (doses to about 46.1 µM), for the others: at the top dose activity, negative = toxicity, actives largely listed as cytotoxic. 360,000 compounds, 2% hits;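 further: 0% = DMSO wells and -100% = cell-free medium wells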
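% activity derives from luminescence (CellTiter-Glo), normalised to DMSO and no-cell wells. HT-1080-IDH1KD cells, 750/well, had 48 h compound exposure at 37 °C.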
* marks the source's active call; other numbers are inactive results; i = inactive; ? = inconclusive; · = not tested or not shown. The call rests on the fitted dose curve; in most records, active means well fitted curve in the direction sought with a large enough effect; inconclusive means small, poorly fitted or top-dose-only effect, or another doubt; inactive means no such curve, though single readings can be large; an effect the other way counts as inactive or inconclusive. Unless noted, on the % scale 0 is the no-effect control and ±100 the full control effect; potency means the concentration at half of the fitted maximal effect.

SMILES | DT40 TDP1 no CPT | DT40 TDP1 CPT | KB-3-1 tox | HT1080-NT tox | KB-V1 cytotox | HT1080 IDH1KD tx
CC(C)CN(C(=O)COC(=O)C12CC3CC(CC(C3)C1)C2)c1c(N)n(Cc2ccccc2)c(=O)[nH]c1=O | 10µM* | ? | ? | ? | i | ?
CCN(CC)S(=O)(=O)c1ccc(/C=C/C(=O)Nc2ccc(N3CCOCC3)cc2)cc1 | 21µM* | ? | i | -27% | ? | -15%
O=C(NCC1CC1)C1(C(F)(F)F)CC(CCc2ccccc2)CCCO1 (centres undefined) | 21µM* | 21µM* | i | -17% | i | -7%
Cc1c(-c2nc(N)nc(Nc3ccccc3)n2)oc2ccccc12 | 16µM* | ? | i | ? | ? | ?
COc1cccc(C(C(=O)NC2CCCC2)N2CCN(c3cc(C)ccc3C)CC2)c1OC (centres undefined) | 21µM* | 21µM* | ? | ? | 16µM* | ?
Cc1ccc(NC(=O)c2cc(S(=O)(=O)N3CCC(C)CC3)cn2C)cc1Cl | -13% | -14% | i | · | i | ·
CCC(C(=O)Nc1cc(-c2cn3cccnc3n2)ccc1C)c1ccccc1 (centres undefined) | -25% | -30% | · | · | · | ·
O=C(N1CCOCC1)N1CCC(NC(=O)C23CC4CC(CC(C4)C2)C3)CC1 | -24% | -6% | i | 2% | i | 14%
COc1ccc(CCNC(=O)c2cc(-c3ccccc3O)n[nH]2)cc1OC | 12% | -2% | i | 4% | i | 0%
COc1cccc(CC(=O)Nc2nc(-c3cccnc3)cs2)c1 | ? | -3% | i | 12% | ? | -1%
Cc1ccc(NC(=O)c2cccc(S(=O)(=O)N(C)c3ccccc3)c2)cc1S(=O)(=O)N1CCOCC1 | 23µM* | 23µM* | ? | -4% | 5.2µM* | -15%
Cc1cc(C)cc(S(=O)(=O)Nc2cccc(-c3ccc(N4CCOCC4)nn3)c2)c1 | -29% | ? | i | · | i | ·
CCc1ccccc1Nc1nn2c(=O)c3ccc(C(=O)NC(C)C)cc3nc2s1 | -28% | -17% | i | · | i | ·
Cc1nc2ccccc2c2oc(C(=O)N3CCC(N4CCCCC4)CC3)cc12 | ? | ? | i | -13% | i | -15%
c1ccc(COc2ccc(OCCN3CCCCC3)cc2)cc1 | -61% | ? | i | 1% | ? | -6%
COc1ccc2c(c1)CCCC21NC(=O)N(CC(=O)NC(=O)NCc2ccccc2)C1=O (centres undefined) | ? | 10% | i | -5% | i | -18%
O=c1ccc2c(ccc3ncccc32)o1 | 12µM* | -17% | i | 1% | i | 3%
Cc1ccc(NC(=S)N/N=C2/CCCCc3ccccc32)cc1 | ? | ? | i | -21% | i | -29%
c1ccc(C2=Nc3c(ccc4ccccc34)C(c3ccncc3)=NN2)cc1 | 21µM* | 8.2µM* | ? | ? | ? | 21µM*
O=C(OCc1nnc(-c2ccccc2)o1)C1CCN(S(=O)(=O)c2cccs2)CC1 | -9% | -7% | i | 10% | i | 8%
Cc1cc(C(=O)NCCc2ccc(Cl)cc2)c2ccccc2n1 | ? | -16% | i | -21% | ? | ?
CC(c1nccs1)N(C)C(=O)CCc1nnc(-c2ccc(-c3ccccc3)cc2)o1 (centres undefined) | -85% | 15µM* | i | -24% | i | -1%
